Assay outcomes (PubChem)
RORgamma inh = blocks mouse ROR gamma transcriptional activity. P51450. Drosophila S2 Gal4-RORgamma UAS-luciferase reporter, 20 h. Potency, µM (doses to about 53.6 µM), hits mostly inhibitors. 310,000 tested, 5.4% active. AID 2551; also: nearly all actives have a fitted effect of over 60% in size
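Compounds are pin-transferred onto Drosophila Schneider cells expressing a copper-inducible Gal4–ROR gamma transactivation domain fusion. After 1 hr, copper sulfate is added to 700 uM final; luciferase is read 20 hr later.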
ERG Ets-DNA blk = blocks human ERG Ets domain binding to DNA; P11308; fluorescence polarization, His-ERG Ets domain / labelled DNA; Potency, µM (top dose mostly 76.9 µM), actives largely listed as inhibitors; 370,000 tested, 0.028% active; AID 624246; active = well fitted inhibition curve with a large enough effect in the polarisation, with a control signal flat; inconclusive = small, poorly fitted or top-dose-only effect, or effect the other way, or a change in a side signal; inactive = no such curve, though single readings can be large or run the other way; the % refers to the polarisation;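 also: polarization taken with two DNA probes labelled with fluorescein and Texas red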
Target sequence (P11308 whole entry, looked up, the tested form may be a part): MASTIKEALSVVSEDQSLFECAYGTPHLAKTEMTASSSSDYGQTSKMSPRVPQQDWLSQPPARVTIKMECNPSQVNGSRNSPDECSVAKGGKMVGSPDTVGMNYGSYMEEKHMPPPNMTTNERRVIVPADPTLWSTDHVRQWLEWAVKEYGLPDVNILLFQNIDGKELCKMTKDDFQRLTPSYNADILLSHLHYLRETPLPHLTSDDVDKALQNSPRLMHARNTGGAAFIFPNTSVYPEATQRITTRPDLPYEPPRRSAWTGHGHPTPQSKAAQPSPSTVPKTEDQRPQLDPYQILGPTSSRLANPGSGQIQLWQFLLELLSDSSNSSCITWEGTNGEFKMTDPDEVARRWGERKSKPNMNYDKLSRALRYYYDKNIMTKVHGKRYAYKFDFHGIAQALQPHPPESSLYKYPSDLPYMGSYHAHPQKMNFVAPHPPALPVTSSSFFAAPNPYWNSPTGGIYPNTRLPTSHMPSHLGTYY
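His-tagged ERG Ets domain (1 uM in the protein solution; 300mM KCl, 50mM Tris-HCl, 1mM EDTA, 1mM DTT, pH 7.5) received compound, then a probe mix of 5 nM fluorescein-DNA and 100nM Texas-615-DNA. Fluorescence polarization was read for both dyes.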
VP16 counter = counter-screen for ROR gamma inhibitors: Gal4-VP16 reporter; Drosophila S2 Gal4-VP16 UAS-luciferase, luminescence, 20 h; Potency, µM (titrated, usually from 53.6 µM), actives largely listed as inhibitors; 310,000 tested, 3.5% active; AID 2546;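 also: Gal4-VP16 expression switched on by copper sulfate through the metallothionein promoter; nearly all actives have a fitted effect of over 50% in size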
Giardia kill = Giardia lamblia killing; 340,000 tested, 0.15% active; activity change, % at 7.66 µM, hits read low; AID 540267; Giardia lamblia trophozoite viability; in the data active = activity change below about -80%; inconclusive = between about -30% and that limit;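 also: parasites exposed to compound for two days anaerobically before the ATP read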
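Compounds were tested on trophozoites seeded at 100 cells/well and held 48 hrs at 37 deg C anaerobically. An ATP-based luminescent kit measured the remaining live cells.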
Integrin act MD = integrin-mediated muscular dystrophy alleviation activation | alpha7betagal myoblasts, beta-gal FDG fluorescence, 48 h | AID 624291 | 350,000 tested, 0.064% active | Potency, µM (series often up to 38.3 µM), most hits filed as activators; also: nearly all actives have a fitted effect of over 60% in size
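alpha7betagal+/- myoblasts (passage 13, 250/well) treated 48 h at 37C with compounds at 1:260 dilution of DMSO stock. Lysed, then beta-galactosidase activity read as FDG fluorescence (ex 480/em 540) after 30 min, with pre-read for autofluorescence.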
Large screens that a line does not name were inactive; ! = repeats disagree. Many of the other results were omitted from the sample, so hits are more common in it than they were. Unless noted, calls follow the shape of the dose curve; as a rule, active = well fitted curve in the direction sought with a large enough effect; inconclusive = small, poorly fitted or top-dose-only effect, or another doubt; inactive = no such curve, though single readings can be large; an effect the other way counts as inactive or inconclusive.

Cc1cc(C(=O)N/N=C/C=C/c2ccccc2)n[nH]1	none
CCOC(=O)c1cnc(Nc2nc3ccccc3o2)nc1CSc1ncccn1	none (no result: RORgamma inh, VP16 counter)
COc1cccc(C2=NOC(C(=O)Nc3cccnc3Cl)C2)c1 (centres undefined)	none
CC(C)CC(=O)NC(=S)Nc1ccccc1C(F)(F)F	RORgamma inh 5.6µM, VP16 counter inconclusive
COc1ccc(S(=O)(=O)NCCc2sc(-c3ccccc3)nc2C)cc1F	none (no result: RORgamma inh, VP16 counter, Giardia kill, Integrin act MD)
O=C(NN=C1CCCC1)c1[nH]c2ccc(Cl)cc2c1-c1ccccc1	RORgamma inh 11µM, VP16 counter inconclusive
O=S(=O)(Nc1cccc2cccnc12)c1ccccc1Br	none (no result: RORgamma inh, ERG Ets-DNA blk, VP16 counter, Integrin act MD)
Fc1ccccc1Cc1nnc2n1N=C(c1ccc(Cl)cc1)CS2	none
CC1=C(C(=O)OC(C)C)C(c2cccc([N+](=O)[O-])c2)n2c(cc(=O)[nH]c2=S)N1 (centres undefined)	RORgamma inh 12.6µM
S=c1[nH]nc(COc2ccccc2)n1/N=C/c1cccnc1	VP16 counter inconclusive
Cc1cccc(N2CCN(c3nc4ccc(C)cc4n4cnnc34)CC2C)c1 (centres undefined)	none (no result: RORgamma inh, VP16 counter, Giardia kill, Integrin act MD)
Nc1ncc(-c2ccccc2)n1CC1CCCO1 (centres undefined)	RORgamma inh 12.6µM, VP16 counter inconclusive
COc1ccc(-c2nc3sc(CCNC(=O)C(=O)Nc4c(C)cccc4C)c(C)n3n2)cc1	none (no result: RORgamma inh, VP16 counter, Giardia kill, Integrin act MD)
O=C(Nc1ccc(Cl)c(Cl)c1)Nc1ccc(Br)cc1F	RORgamma inh inconclusive, VP16 counter 13µM
O=c1oc2ccc(Br)cc2cc1-c1nc(-c2ccccc2)no1	none (no result: RORgamma inh, VP16 counter, Giardia kill, Integrin act MD)
CC(C)(C)n1nnnc1C(c1ccc(F)cc1)N(Cc1ccc(F)cc1)Cc1ccco1 (centres undefined)	RORgamma inh 11.2µM
O=C(CSc1cccc2cccnc12)Nc1ccc(S(=O)(=O)N2CCOCC2)cc1	RORgamma inh 5.62µM, VP16 counter inconclusive
c1cn(-c2ncnc3ccc(-c4ccoc4)cc23)cn1	RORgamma inh 4.5µM, VP16 counter inconclusive (no result: ERG Ets-DNA blk, Giardia kill, Integrin act MD)
Cc1nc([N+](=O)[O-])c(Br)n1CC(=O)c1cccc([N+](=O)[O-])c1	none
CCCC[C@H](NC(C)=O)C(=O)N[C@H]1CC(=O)NCCCC[C@@H](C(N)=O)NC(=O)[C@H](Cc2c[nH]c3ccccc23)NC(=O)[C@H](CCCN=C(N)N)NC(=O)[C@@H](Cc2ccccc2)NC(=O)[C@H](Cc2cnc[nH]2)NC1=O	none (no result: ERG Ets-DNA blk, Giardia kill, Integrin act MD)
CC1=CC(C)(C)NC(=S)N1CCO	none (no result: RORgamma inh, VP16 counter)
NC(=S)N/N=C/c1cc([N+](=O)[O-])ccc1Cl	RORgamma inh 25.1µM
O=C(CCCn1c(=S)[nH]c2cc3c(cc2c1=O)OCO3)N1CCN(c2ccccc2)CC1	none
Nc1ncc([N+](=O)[O-])c(N2CCCCCC2)n1	RORgamma inh 11µM, Integrin act MD inconclusive
O=c1c2ccccc2nc(N/N=C/c2ccc(O)cc2)n1O	RORgamma inh 11µM
CCOC(=O)/C(O)=C/c1ncc(C(F)(F)F)cc1Cl	RORgamma inh 8.9µM, VP16 counter 10µM
O=C(Nc1ccc(S(=O)(=O)N2CCOCC2)cc1)c1ccc([N+](=O)[O-])s1	Giardia kill inconclusive (no result: RORgamma inh, VP16 counter)
CCCCC(=O)Nc1cccc(NC(=S)NC(=O)Cc2ccccc2)c1	RORgamma inh inconclusive
COc1ccc(NC(=O)CN2CCN(c3c(C)cc(C)cc3C)CC2)cc1	none
CCOc1ccc2nc(NC(=O)CSC3=NCCS3)sc2c1	RORgamma inh 14µM
CCCOc1ccc(C(=O)NC(=S)NNC(=O)c2c(-c3ccccc3)noc2C)cc1	RORgamma inh 4µM, VP16 counter inconclusive, Giardia kill inconclusive
Nc1cc2nsnc2cc1Br	RORgamma inh 13µM
OC(c1ccccc1)(c1ccccc1)c1ccn[nH]1	none (no result: RORgamma inh, VP16 counter)
CC(=O)Nc1ccc2nc(NC(=O)c3ccc([N+](=O)[O-])o3)sc2c1	RORgamma inh inconclusive, VP16 counter 10µM
NC1(CO)COC(c2ccccc2)OC1 (centres undefined)	none (no result: RORgamma inh, ERG Ets-DNA blk, VP16 counter, Giardia kill)
O=C(c1ccc(C(F)(F)F)cc1)N1CCN(S(=O)(=O)c2ccc3c(c2)OCCCO3)CC1	RORgamma inh 13µM
COc1ccc(-c2n[nH]c(=S)n2Cc2ccccc2)cc1OC	RORgamma inh 11.2µM, VP16 counter inconclusive
COCOc1c2c(c(OCOC)c3c(OCOC)cccc13)/C(=N/NS(C)(=O)=O)C1=C2CCCC1	none (no result: ERG Ets-DNA blk, Giardia kill, Integrin act MD)
C=CCOC(=O)C(C(C)=O)C(NC(=O)OC)c1cccc(F)c1 (centres undefined)	none (no result: ERG Ets-DNA blk, Giardia kill, Integrin act MD)
O=C(c1sccc1-c1ccccc1)N1CCN(S(=O)(=O)c2ccccc2F)CC1	none (no result: RORgamma inh, VP16 counter)
O=C(CSc1cccc[n+]1[O-])CSc1cccc[n+]1[O-]	RORgamma inh 4µM, VP16 counter inconclusive
O=C(c1ccccc1)N(Cc1ccc(F)cc1)Cc1nc2ccccc2c(=O)[nH]1	RORgamma inh 3.5µM, VP16 counter inconclusive
CCOC(=O)c1c(S(=O)(=O)N2CCCC(C(=O)N3CCN(c4ccccc4)CC3)C2)c(C)n(C)c1C (centres undefined)	none (no result: RORgamma inh, VP16 counter, Giardia kill, Integrin act MD)
O=C(Cn1cnc2c(NCc3ccccc3)ncnc21)NCCCN1CCCC1=O	none (no result: RORgamma inh, VP16 counter)
c1ccc(Nc2cc(-c3ccccc3)nc3ncnn23)cc1	RORgamma inh 16µM, VP16 counter inconclusive
Cc1ccccc1-n1c(-c2ccco2)n[nH]c1=S	RORgamma inh 11µM, VP16 counter inconclusive
COc1cccc(/C=N/NC(=O)c2ccc3nc[nH]c3c2)c1O	none
Cc1nc(N2CCOCC2)c2nc(-c3ccccc3)n(CCN3CCOCC3)c2n1	none (no result: ERG Ets-DNA blk, Giardia kill, Integrin act MD)
S=C(NCCC(c1ccccc1)c1ccccc1)Nc1ccc(Cl)cc1	RORgamma inh 7.9µM, VP16 counter inconclusive (no result: ERG Ets-DNA blk)
CCOCc1cc(CN2CCN(c3cccc(Cl)c3)CC2)c(O)c2ncccc12	none (no result: RORgamma inh, VP16 counter, Giardia kill, Integrin act MD)
CCOC(=O)c1c(N)sc(C(=O)Nc2ccc3c(c2)OCO3)c1C	RORgamma inh inconclusive, VP16 counter 5.62µM, Giardia kill inconclusive
NNc1nc(-c2ccccc2)c2ccccc2n1	RORgamma inh 7.94µM, VP16 counter inconclusive
O=S1(=O)N=C(Nc2nc3c(s2)CCCC3)c2ccccc21	RORgamma inh 0.447µM, VP16 counter 1.26µM, Giardia kill inconclusive
Cc1ccc(C(=O)/C=C/C(=O)O)cc1	RORgamma inh 11µM, VP16 counter 7.9µM
CCC1C(=O)CC2CCN3C(=O)CCC1C23 (centres undefined)	none (no result: ERG Ets-DNA blk, Integrin act MD)
CCCCC(CC)CCC(CC(C)C)OS(=O)(=O)O (centres undefined)	none (no result: ERG Ets-DNA blk, Giardia kill, Integrin act MD)
